Experimental findings from ChEMBL document CHEMBL3988442, “University of Dundee, Small-Polar-MMV Screening Library” (2021) are described below.

What all share (set-up): scale not given: direction of the effect not stated beside the values
Experiment [1] has as its target Protein translocase subunit SecA (Escherichia coli (strain K12)) (UniProt P10408). The experiment in a line: Assay to Identify E. coli SecA ATPase Inhibitors. The experiment is classed as functional. Conditions: 30 µM.
Experiment [2] addresses T1, Ubiquitin-activating enzyme e1, putative (Leishmania donovani (strain BPK282A1)) (UniProt E9BSI1).
T1 sequence (whole entry): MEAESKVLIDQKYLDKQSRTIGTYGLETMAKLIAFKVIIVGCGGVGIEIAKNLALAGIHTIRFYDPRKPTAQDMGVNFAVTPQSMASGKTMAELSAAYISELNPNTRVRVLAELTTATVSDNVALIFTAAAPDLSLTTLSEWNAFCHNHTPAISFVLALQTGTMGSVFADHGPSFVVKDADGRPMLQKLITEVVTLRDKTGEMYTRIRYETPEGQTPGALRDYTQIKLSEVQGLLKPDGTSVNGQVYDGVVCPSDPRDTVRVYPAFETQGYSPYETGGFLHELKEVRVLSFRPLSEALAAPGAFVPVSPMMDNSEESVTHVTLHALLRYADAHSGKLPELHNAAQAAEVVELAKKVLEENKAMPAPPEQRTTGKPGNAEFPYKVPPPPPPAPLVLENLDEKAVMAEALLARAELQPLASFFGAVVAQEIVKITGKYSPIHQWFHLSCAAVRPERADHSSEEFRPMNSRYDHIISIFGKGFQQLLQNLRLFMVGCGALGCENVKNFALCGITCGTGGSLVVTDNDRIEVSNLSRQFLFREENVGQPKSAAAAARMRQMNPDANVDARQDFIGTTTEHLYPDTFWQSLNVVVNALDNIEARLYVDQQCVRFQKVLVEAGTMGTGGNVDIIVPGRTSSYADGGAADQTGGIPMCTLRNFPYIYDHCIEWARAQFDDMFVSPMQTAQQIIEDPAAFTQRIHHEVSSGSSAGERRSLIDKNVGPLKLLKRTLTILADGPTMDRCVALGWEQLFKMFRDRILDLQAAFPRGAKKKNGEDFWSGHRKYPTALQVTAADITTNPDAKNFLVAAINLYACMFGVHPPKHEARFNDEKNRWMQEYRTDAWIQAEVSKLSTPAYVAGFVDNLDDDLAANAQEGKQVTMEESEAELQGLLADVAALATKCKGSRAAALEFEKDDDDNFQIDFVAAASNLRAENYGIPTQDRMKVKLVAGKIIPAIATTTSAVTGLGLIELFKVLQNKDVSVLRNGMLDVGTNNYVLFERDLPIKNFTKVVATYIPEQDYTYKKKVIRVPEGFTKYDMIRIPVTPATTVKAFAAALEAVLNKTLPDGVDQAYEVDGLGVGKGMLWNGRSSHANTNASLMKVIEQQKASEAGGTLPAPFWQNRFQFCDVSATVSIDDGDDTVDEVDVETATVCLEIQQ
Kind of experiment: Leishmania donovani Ubiquitin Activating Enzyme (LdE1). The class given is functional. Conditions: 30 µM.

Experiment [3] has as its target AMP-activated protein kinase, AMPK (Homo sapiens) (UniProt P54646+O43741+P54619+Q9UGJ0+Q9Y478+Q13131+Q9UGI9). The experiment in a line: AMP-dependent Kinase enzyme assay. An in vitro enzyme assay that detects ADP turnover that is directly proportional to AMPK activity. This uses naive AMPK that is activated during the assay with MK-8722. Conditions: 30 µM. The experiment is classed as functional.

Experiment [4] has as its target Sialic acid-binding Ig-like lectin 9 (Homo sapiens) (UniProt Q9Y336). Kind of experiment: Hs-Siglec9 ALPHAscreen SOP 20170721. Particulars: 10 µM. (In Alpha technology, singlet oxygen from a donor bead excites a nearby acceptor bead.)
In another experiment the test system is Trypanosoma cruzi. The experiment in a line: Trypanosoma cruzi phosphomannomutase and mannose-1-phosphate guanylyltransferase assay. The class given is functional. Conditions: 10 µM.
Experiment [5] deals with T2, Arginase-2, mitochondrial (Homo sapiens) (UniProt P78540).
T2 sequence (whole entry): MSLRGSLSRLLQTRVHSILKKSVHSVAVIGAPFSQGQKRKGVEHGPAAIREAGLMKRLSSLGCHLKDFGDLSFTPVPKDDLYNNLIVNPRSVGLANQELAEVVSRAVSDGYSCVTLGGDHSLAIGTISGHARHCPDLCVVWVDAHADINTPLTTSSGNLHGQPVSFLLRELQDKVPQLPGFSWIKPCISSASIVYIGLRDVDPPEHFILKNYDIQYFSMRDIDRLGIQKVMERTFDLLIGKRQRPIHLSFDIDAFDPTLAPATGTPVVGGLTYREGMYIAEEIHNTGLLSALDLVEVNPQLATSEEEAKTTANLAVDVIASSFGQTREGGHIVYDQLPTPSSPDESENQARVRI
The experiment in a line: in vitro enzyme assay to detect the production of urea directly proportional to the activity of Arginase II. Also: in the data most compounds retested in dose-response had high values. Particulars: 33.3 µM. The experiment is classed as functional.

Experiment [6] has as its target T3, Proteasome subunit beta (Trypanosoma cruzi) (UniProt O96673).
T3 sequence (whole entry): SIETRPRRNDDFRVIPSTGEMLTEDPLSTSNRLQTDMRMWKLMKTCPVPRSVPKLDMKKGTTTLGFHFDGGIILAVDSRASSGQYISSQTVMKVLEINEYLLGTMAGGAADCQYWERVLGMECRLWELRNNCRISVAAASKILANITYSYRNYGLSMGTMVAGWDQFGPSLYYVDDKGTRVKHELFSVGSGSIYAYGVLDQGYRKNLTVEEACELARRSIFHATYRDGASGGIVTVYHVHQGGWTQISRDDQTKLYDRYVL
The experiment in a line: Trypanosoma cruzi proteasome chymotrypsin-like activity (TcProtChymo) assay. Also: in the data most compounds retested in dose-response had high values. The experiment is classed as functional. Particulars: 9.37 µM.

For a further experiment, the species on record is Homo sapiens. The experiment in a line: To identify inhibition of the IFN signalling (Jak-Stat) pathway via expression of an eGFP reporter gene under the control of an IFN-stimulated response element (ISRE) containing MxA promoter. Particulars: 30 µM. The experiment is classed as functional. A general note: Reporter assays use an easily measured gene product as a stand-in for the process of interest.

Experiment [7] addresses T4, Tyrosyl-tRNA synthetase, putative (Trypanosoma cruzi (strain CL Brener)) (UniProt Q4DSP6).
T4 sequence (whole entry): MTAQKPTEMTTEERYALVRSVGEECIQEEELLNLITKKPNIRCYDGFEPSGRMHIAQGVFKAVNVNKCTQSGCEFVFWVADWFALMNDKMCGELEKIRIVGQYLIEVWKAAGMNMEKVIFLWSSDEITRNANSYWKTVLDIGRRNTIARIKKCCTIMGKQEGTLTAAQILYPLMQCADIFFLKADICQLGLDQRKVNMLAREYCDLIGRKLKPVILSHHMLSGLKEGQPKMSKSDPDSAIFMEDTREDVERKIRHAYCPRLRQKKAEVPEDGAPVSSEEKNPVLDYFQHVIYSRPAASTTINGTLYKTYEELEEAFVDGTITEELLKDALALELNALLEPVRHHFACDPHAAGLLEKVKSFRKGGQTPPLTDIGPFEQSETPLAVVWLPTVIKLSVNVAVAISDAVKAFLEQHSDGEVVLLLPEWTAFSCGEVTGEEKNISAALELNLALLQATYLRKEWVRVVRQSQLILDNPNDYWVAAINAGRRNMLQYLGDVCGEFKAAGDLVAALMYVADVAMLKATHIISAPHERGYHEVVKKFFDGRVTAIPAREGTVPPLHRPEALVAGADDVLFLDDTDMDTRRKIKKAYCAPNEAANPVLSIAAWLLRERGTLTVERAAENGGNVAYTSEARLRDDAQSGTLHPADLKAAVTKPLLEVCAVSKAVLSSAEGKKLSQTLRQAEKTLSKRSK
The experiment in a line: Trypanosoma cruzi tyrosyl tRNA synthetase (TcYRS) _High Tyrosine SOP. Also: in the data most compounds retested in dose-response had high values. The class given is functional. Particulars: 30 µM.

Experiment [8] deals with T4, Tyrosyl-tRNA synthetase, putative (Trypanosoma cruzi (strain CL Brener)). The experiment in a line: Trypanosoma cruzi tyrosyl tRNA synthetase (TcYRS) SOP. The experiment is classed as functional. Particulars: 30 µM.
Experiment [9] deals with Chromo domain-containing protein 1 (Saccharomyces cerevisiae (strain ATCC 204508 / S288c) (Baker's yeast)) (UniProt P32657). Kind of experiment: ScCHD-1 Enzyme Inhibition Assay. Also: in the data most compounds retested in dose-response had high values. The experiment is classed as functional. Particulars: 30 µM.
Sequence of Chromo domain-containing protein 1 (Saccharomyces cerevisiae (strain ATCC 204508 / S288c) (Baker's yeast)) (P32657 whole entry, the tested form may be a part): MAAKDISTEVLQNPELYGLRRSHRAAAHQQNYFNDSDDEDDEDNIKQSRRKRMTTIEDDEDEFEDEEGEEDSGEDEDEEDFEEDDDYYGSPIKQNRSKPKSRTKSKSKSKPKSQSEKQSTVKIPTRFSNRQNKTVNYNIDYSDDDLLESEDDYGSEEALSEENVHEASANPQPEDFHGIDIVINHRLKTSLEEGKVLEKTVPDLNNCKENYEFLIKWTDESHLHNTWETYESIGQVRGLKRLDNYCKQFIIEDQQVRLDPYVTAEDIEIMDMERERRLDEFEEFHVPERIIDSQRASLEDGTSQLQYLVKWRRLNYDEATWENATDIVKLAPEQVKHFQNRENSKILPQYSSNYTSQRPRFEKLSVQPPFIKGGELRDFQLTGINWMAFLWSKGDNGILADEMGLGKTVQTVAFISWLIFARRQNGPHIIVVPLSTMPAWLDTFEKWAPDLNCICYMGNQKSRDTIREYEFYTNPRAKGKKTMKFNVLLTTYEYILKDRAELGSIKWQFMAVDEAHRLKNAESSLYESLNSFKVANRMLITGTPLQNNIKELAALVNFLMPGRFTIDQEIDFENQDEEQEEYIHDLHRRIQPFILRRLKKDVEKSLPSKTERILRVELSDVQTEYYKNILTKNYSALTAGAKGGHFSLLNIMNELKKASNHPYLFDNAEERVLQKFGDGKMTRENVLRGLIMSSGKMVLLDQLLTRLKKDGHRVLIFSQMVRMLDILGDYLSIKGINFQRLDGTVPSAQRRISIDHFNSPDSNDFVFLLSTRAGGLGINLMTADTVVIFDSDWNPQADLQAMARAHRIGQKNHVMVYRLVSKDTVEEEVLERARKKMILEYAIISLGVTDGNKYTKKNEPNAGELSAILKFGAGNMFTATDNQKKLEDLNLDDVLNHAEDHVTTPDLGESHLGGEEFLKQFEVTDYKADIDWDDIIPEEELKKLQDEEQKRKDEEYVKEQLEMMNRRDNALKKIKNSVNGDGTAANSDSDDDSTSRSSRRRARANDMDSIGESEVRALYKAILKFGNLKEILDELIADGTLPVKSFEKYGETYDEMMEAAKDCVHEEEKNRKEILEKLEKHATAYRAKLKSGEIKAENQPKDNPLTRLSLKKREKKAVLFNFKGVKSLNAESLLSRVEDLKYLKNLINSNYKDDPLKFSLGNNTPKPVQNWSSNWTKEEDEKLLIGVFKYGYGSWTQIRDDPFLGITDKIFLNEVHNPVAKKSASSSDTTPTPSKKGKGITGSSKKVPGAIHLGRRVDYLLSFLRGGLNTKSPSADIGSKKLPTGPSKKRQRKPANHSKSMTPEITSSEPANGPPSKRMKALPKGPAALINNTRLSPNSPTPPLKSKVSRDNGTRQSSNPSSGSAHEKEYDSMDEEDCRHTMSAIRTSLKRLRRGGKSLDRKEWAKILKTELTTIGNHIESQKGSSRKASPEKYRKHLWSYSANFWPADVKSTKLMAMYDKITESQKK

For some of these results: Results with a measured potency or affinity are listed apart.

Sequence of Sialic acid-binding Ig-like lectin 9 (Homo sapiens) (Q9Y336 whole entry): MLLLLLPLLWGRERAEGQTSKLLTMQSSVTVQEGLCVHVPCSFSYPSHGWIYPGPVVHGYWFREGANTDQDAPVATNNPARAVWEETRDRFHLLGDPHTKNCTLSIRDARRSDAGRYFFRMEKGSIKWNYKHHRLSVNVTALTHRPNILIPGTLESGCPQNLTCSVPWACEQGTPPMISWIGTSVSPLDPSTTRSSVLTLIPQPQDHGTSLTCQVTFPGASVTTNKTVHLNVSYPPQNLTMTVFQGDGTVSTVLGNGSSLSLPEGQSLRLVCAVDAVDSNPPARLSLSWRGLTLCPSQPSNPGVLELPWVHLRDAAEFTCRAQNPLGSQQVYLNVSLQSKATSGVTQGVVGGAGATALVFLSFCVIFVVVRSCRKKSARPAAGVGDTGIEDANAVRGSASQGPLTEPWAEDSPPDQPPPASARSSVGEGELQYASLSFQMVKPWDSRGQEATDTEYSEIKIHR
Sequence of Protein translocase subunit SecA (Escherichia coli (strain K12)) (P10408 whole entry): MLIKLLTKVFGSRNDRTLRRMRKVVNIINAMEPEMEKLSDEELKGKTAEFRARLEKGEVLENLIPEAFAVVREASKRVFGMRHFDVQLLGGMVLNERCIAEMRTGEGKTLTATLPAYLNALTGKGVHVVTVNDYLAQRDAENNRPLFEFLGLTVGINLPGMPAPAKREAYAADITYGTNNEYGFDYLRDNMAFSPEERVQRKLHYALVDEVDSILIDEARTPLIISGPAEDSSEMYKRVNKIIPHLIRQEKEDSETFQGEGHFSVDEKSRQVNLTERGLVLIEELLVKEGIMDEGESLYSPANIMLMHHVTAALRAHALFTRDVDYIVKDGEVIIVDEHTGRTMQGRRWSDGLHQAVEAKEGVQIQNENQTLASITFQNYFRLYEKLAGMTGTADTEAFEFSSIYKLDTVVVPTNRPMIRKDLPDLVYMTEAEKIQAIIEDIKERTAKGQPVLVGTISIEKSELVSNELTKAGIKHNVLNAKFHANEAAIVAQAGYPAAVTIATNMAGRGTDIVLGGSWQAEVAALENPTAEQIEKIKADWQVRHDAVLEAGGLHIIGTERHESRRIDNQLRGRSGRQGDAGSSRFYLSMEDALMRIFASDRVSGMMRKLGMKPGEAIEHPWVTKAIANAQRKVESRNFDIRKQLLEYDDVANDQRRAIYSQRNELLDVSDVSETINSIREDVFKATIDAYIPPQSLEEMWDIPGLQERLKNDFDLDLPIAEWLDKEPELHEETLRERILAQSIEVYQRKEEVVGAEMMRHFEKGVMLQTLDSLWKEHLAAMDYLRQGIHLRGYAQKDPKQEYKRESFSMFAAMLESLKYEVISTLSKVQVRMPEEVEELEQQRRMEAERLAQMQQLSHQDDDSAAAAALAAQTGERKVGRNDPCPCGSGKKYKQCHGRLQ

Regarding `CCS(=O)(=O)c1ccccc1N1CCC(NC(C)=O)CC1`, the Percent Effect in experiment [1] was -2.22%; in experiment [2] it was 21.6%; in experiment [3], -1.79%; in [4] it was 2.67%; in the experiment with Trypanosoma cruzi, -5.11%; in experiment [5] it was -4.25%. In addition, the Percent Effect in experiment [6] was -19.4%; in the experiment listed under Homo sapiens it was 11.3%; in [7] it was 6.93%; in experiment [8], 13.4%; in experiment [9], 0.794%.
In the case of `Cc1cc(NC(=O)CN2CCOC(Cn3cccn3)C2)n(C)n1` (stereo unspecified), the Percent Effect was -5.44% in experiment [1]; 0% in experiment [2]; 5.74% in experiment [3]; -1.25% in [4]; 1.27% in the experiment on Trypanosoma cruzi; -1.05% in [5]. The Percent Effect in experiment [6] is -1.86%; in the experiment filed under Homo sapiens, 15.9%; in [7], 2.86%; in experiment [8] it was 9.41%; in [9], -16.3%.
For `CC(=O)c1ccccc1C(=O)NCC1(CO)CC1`, the Percent Effect in experiment [1] was -0.313%; in experiment [2], 10.8%; in experiment [3], -5.63%; in experiment [4], 7.79%; in the experiment with Trypanosoma cruzi, 1.16%; in [5], -4.29%. Further, the Percent Effect is 3.79% in experiment [6]; 21.2% in the experiment filed under Homo sapiens; 4.76% in experiment [7]; -4.88% in experiment [8]; -0.424% in experiment [9].
Take `CCOC(C)c1nc(CN2CCC(CNC(C)=O)CC2)cs1` (stereo unspecified): the Percent Effect was -1.27% in experiment [1]; 0% in experiment [2]; -5.03% in [3]; 0.273% in experiment [4]; 1.93% in the experiment on Trypanosoma cruzi; -2.86% in experiment [5]. In addition, the Percent Effect in [6] was 8.97%; in the experiment filed under Homo sapiens, -19.2%; in [7], -0.529%; in experiment [8], -2.44%; in experiment [9], -2.65%.
With `Cc1cc(C[C@@H]2COC[C@@H]2NC(=O)CN2CCCN(C)CC2)on1`, the Percent Effect in experiment [1] was -3.19%; in experiment [2] it was 16.4%; in experiment [3] it was 2.04%; in experiment [4], 6.47%; in the experiment on Trypanosoma cruzi it was 6.27%; in experiment [5] it was 4.54%. The Percent Effect in [6] is 13.3%; in the experiment filed under Homo sapiens it was 4.37%; in experiment [7], 8.6%; in experiment [8], -55%; in experiment [9], -6.96%.
With `Cn1nc(CNC(=O)c2nc3ccccc3s2)c2c1CCOC2`, the Percent Effect is -1.59% in [1]; 0% in experiment [2]; 8.14% in experiment [3]; 0.56% in experiment [4]; 5.03% in the experiment with Trypanosoma cruzi; -0.645% in experiment [5]. For the same compound, the Percent Effect in experiment [6] is 4.18%; in the experiment listed under Homo sapiens, 24.8%; in experiment [7] it was 1.06%; in [8], 6.41%; in [9] it was -5.4%.
As to `CN(CCCc1cnn(C)c1)C(=O)C1CCOC1` (stereo unspecified), the Percent Effect is -4.14% in experiment [1]; 2.74% in [2]; 3.21% in experiment [3]; 1.94% in [4]; -6.46% with Trypanosoma cruzi; -1.36% in experiment [5]. In addition, the Percent Effect in [6] is 13.1%; in the experiment filed under Homo sapiens, 10.7%; in experiment [7] it was 3.23%; in [8], 2.5%; in experiment [9], -1.18%.
For `CN(C)S(=O)(=O)N1CCC(Oc2ccc(C#N)cc2)CC1`, the Percent Effect in experiment [1] is -1%; in experiment [2] it was 1.39%; in experiment [3], 2.51%; in [4], -6.53%; in the experiment on Trypanosoma cruzi, -6.12%; in [5], 1.77%. The Percent Effect is 16.8% in experiment [6]; 17.2% in the experiment filed under Homo sapiens; 2.1% in experiment [7]; 2.56% in experiment [8]; -0.203% in experiment [9].
On to `Cc1ccc2cc(C3(O)CCN(C(=O)CN4CCCC4)CC3)ccc2n1`, for which the Percent Effect was -2.77% in experiment [1]; -1.39% in [2]; -1.64% in experiment [3]; -0.537% in experiment [4]; -4.96% in the experiment on Trypanosoma cruzi; 3.53% in [5]. Moreover, the Percent Effect in experiment [6] was determined as 11.9%; in the experiment listed under Homo sapiens, 4.91%; in experiment [7] it was 2.1%; in experiment [8] it was 5.13%; in experiment [9] it was 0.856%.
Consider `C1CC(CN2CCO[C@H]3[C@H](OCC4CC4)CC[C@@H]32)CCO1`, for which the Percent Effect in experiment [1] is -7.62%; in experiment [2] it was 2.7%; in experiment [3], -2.6%; in experiment [4], -1.5%; in the experiment with Trypanosoma cruzi, -2.93%; in experiment [5] it was 2.08%. For the same compound, the Percent Effect in experiment [6] is 16.3%; in the experiment listed under Homo sapiens it was 7.72%; in experiment [7] it was 5.94%; in [8], 3.66%; in experiment [9] it was -1.93%.
In the case of `CN(Cc1ccc(Cl)s1)C1CCCN(c2cccnn2)C1` (stereo unspecified), the Percent Effect was -0.186% in [1]; -18.4% in experiment [2]; 14.3% in experiment [3]; 0.257% in experiment [4]; 1.27% in the experiment with Trypanosoma cruzi; 15.4% in experiment [5]. In addition, the Percent Effect in [6] was 7.19%; in the experiment listed under Homo sapiens, 10.5%; in experiment [7] it was 9.57%; in experiment [8], 10.4%; in [9] it was -1.67%.
